# About 7,500 (2.1%) of roughly 360,000 compounds were called active. Inconclusive results (about 8%) are left out. The call rests on the fitted dose curve; in most records, active means well fitted cell-killing curve with a large enough effect; inconclusive means small, poorly fitted or top-dose-only effect, or effect the other way, or another doubt; inactive means no such curve, though single readings can be large or run the other way. The entries come from a sample that favours actives as a whole.
# Assay: qHTS for induction of synthetic lethality in tumor cells producing 2HG: qHTS for the HT-1080-IDH1KD cell line;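 on activity, negative = toxicity: 0% = DMSO wells and -100% = cell-free medium wells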
# Conditions: HT-1080 IDH1 knockdown viability, ATP luminescence, 48 h; series mostly up to 46.1 µM; activity, negative = toxicity: at the top concentration
# Procedure, shortened: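 Using the IDH1-knockdown HT-1080 line run in the same batch and compound series as the NT line, viability after 48 h at 37 °C was determined by CellTiter-Glo luminescence and expressed as % activity.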
# Potency means the concentration at half of the fitted maximal effect.
Compound,"activity, negative = toxicity",Potency
COc1ccc(C(N)c2csc(NC(=O)Nc3cccc(C(F)(F)F)c3)n2)cc1 (centres undefined),,18.4 µM (active)
COc1cccc(OCc2cc(C(=O)N3CCN(C(=O)c4ccco4)CC3)no2)c1,-1.71% (inactive),
Cc1ccc([C@H]2C[C@H](O)[C@@H](n3cc(COC(=O)c4ccccc4)nn3)CN2C(=O)C2CCCCC2)cc1,-10.7% (inactive),
COc1ccc(C(=O)NCC[N+](C)(C)C)cc1,4.15% (inactive),
COCCNC(=O)C1C(=O)Nc2ccccc2C(=O)N1c1ccc2c(c1)OCCO2 (centres undefined),21.6% (inactive),
OC(c1ccc(F)cc1)c1ncc(-c2cccc(C(F)(F)F)c2)[nH]1 (centres undefined),0% (inactive),
COc1ccccc1NC(=O)C(CC(=O)O)Cc1cc(C)cc(C)c1 (centres undefined),0.14% (inactive),
CN(Cc1c(F)cccc1Cl)C(=O)COC(=O)Cn1cnc2ccccc2c1=O,4.82% (inactive),
Cc1ccc(C=O)c([B-](F)(F)F)c1,3.04% (inactive),
CNN/C(N=Cc1ccc([N+](=O)[O-])s1)=N\S(=O)(=O)c1cc(C)c(Cl)cc1SCc1ccccc1,0.716% (inactive),
C[C@H]1Cn2cnc(C(=O)N[C@H](C)c3ccccc3)c2C(=O)N1,1.93% (inactive),
CNC(=O)c1ccc(CN(C)C(=O)c2cc(C3CC3)nc3c2cnn3C(C)C)cc1,-15.6% (inactive),
CC1(C(=O)NCc2ccccc2)CN(S(C)(=O)=O)CC(=O)N1CC(F)(F)F (centres undefined),19.5% (inactive),
O=C(C(=O)N1CCN(c2ccccc2)CC1)c1ccc2c(c1)OCO2,11% (inactive),
COc1ccc(C2=NOC(C(=O)NCc3ccco3)C2)cc1OC (centres undefined),,4.47 µM (active)
CCc1nc2c(OCCOc3ccccc3)cccn2c1N(C=O)Cc1ccc(OC)cc1,-76.1% (inactive),
CCOC(=O)c1ccc(-c2ccc(C(=O)Nc3cccnc3)o2)cc1,-18.7% (inactive),
CCOC(=O)c1cc(C)nc(S(C)(=O)=O)c1C#N,,20.6 µM (active)
COCCCN1C(=O)C(CC(=O)NCc2cccs2)CC(C(=O)N2CCOCC2)=C1C (centres undefined),1.42% (inactive),
CCC(C)Sc1nc2c(c(=O)[nH]c(=O)n2C)n1CC(O)COc1cccc2ccccc12 (centres undefined),-5.75% (inactive),
Brc1ccc2nc(-c3ccccc3)c(Cc3ccccc3)n2c1,18.4% (inactive),
COc1cccc(C(NC(C)=O)c2nc(-c3cnc4ccccc4c3)cs2)c1 (centres undefined),3.84% (inactive),
CN(C)C(=O)COC(=O)c1cccc(S(=O)(=O)N2CC3(C)CC2CC(C)(C)C3)c1 (centres undefined),-3.59% (inactive),
Nc1cccc(-c2cncc(N3CCN(Cc4ccccn4)CC3)n2)c1,7.1% (inactive),
CSc1ncc(Sc2ccccc2)c(C(=O)O)n1,12.7% (inactive),

Compound,"activity, negative = toxicity",Potency
O=C(Nc1cccc(Cc2ccccc2)c1)Nc1ccc2nc([C@@H]3O[C@H](CO)[C@@H](O)[C@H](O)[C@H]3O)[nH]c2c1,27.1% (inactive),
CCc1nc2c(OCc3ccc(C(=O)OC)cc3)cccn2c1N(C)C(=O)C(C)C,-1.16% (inactive),
CC1(C(=O)NS(=O)(=O)Cc2cccc(Cl)c2)CCN1C(=O)Cc1ccc(Cl)cc1Cl (centres undefined),9.54% (inactive),
Oc1ccccc1-c1cc(-c2ccc(Cl)cc2)n[nH]1,,16.4 µM (active)
Nc1[nH]c(C(=O)c2ccccc2)c(-c2ccc(Br)cc2)c1C(=O)NC1CC1,2.93% (inactive),
O=C(Nc1ccc(O)cc1)c1ccc(NC(=O)c2ccco2)cc1,,13 µM (active)
N=C1C(c2nc3ccccc3[nH]2)=C(O)CN1NC(=O)c1c[nH]c2ccccc12,4.62% (inactive),
O=C(N=C1SC2CS(=O)(=O)CC2N1Cc1ccccc1)c1ccccc1 (centres undefined),,inactive
COC(=O)Cn1cc(/C=C/[N+](=O)[O-])c2ccccc21,,23.1 µM (active)
O=C(NC1CCCC1)C1c2ccccc2OCC(=O)N1Cc1ccccc1 (centres undefined),4.14% (inactive),
Cc1ccc(C(O)c2ncc(-c3ccccc3F)[nH]2)cc1F (centres undefined),-8.27% (inactive),
CCCCNC(=O)C[C@@H]1C[C@@]2(C(=O)OCC)CCC=C2N(Cc2cccc3ccccc23)C1=O,-12.6% (inactive),
CS(=O)(=O)Nc1ccc(C(=O)N2CCCC2)cc1,8.84% (inactive),
COc1ccccc1OCCOc1ccc(/C=N/n2cnnc2)cc1,,20.6 µM (active)
CC(C)CN1CCC1(C)C(=O)Nc1ccc(OC(F)F)cc1 (centres undefined),2.39% (inactive),
COc1ccc(NC(=O)C(=O)NCC(=O)Nc2cccc(C(F)(F)F)c2)cc1,3.95% (inactive),
O=C(N/N=C/c1ccc(Cl)cc1)c1nc2ccc([N+](=O)[O-])cc2c(=O)[nH]1,9.48% (inactive),
CC(C)(C)c1ccc(C(=O)NCC(=O)OCN2C(=O)c3ccccc3C2=O)cc1,-15.8% (inactive),
CCNC(=O)C1(C)CCCN1C(=O)c1ccc(N(C)C)cc1 (centres undefined),18.9% (inactive),
OC(c1ccccc1)c1nc(-c2cnc3ccccc3c2)cs1 (centres undefined),-19.1% (inactive),
CCOC(=O)c1c(C)nc2c(c1C)c(=O)oc1ccccc12,13.5% (inactive),
COc1cccc(C(=O)Nc2ccc(N3CCN(C(=O)c4ccco4)CC3)cc2)c1,,11.6 µM (active)
COc1ccc(S(=O)(=O)N(C)C[C@H]2OCc3cnnn3CCCC(=O)N([C@H](C)CO)C[C@H]2C)cc1,-3.99% (inactive),
COc1ccc(C(C[N+](=O)[O-])n2nc(C)cc2C)cc1 (centres undefined),,14.6 µM (active)

# From PubChem BioAssay AID686971 (National Center for Advancing Translational Sciences (NCATS), 2013)
